Test results: PubChem BioAssay (NCI)
Compounds without any hit were thinned out: in the full panel of roughly 79,000, 15% have a hit. A number with no mark means an inactive call. Activity calls are given as the source filed them. No stated cut-off is given here; in the data, active means growth inhibition above about 70%; inactive means the rest.

What was measured:
[1] = NCI Yeast Anticancer Drug Screen. Data for the rad50 strain (AID 155);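 further: 0% = growth of vehicle-only cultures of the same strain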; conditions: S. cerevisiae rad50 strain growth inhibition, stronger effect = higher value
Summary of the method: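 Compounds were tested on a yeast strain with an engineered DNA damage repair alteration; the reported value is growth inhibition normalised to vehicle treatment.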

[2] = NCI Yeast Anticancer Drug Screen. Data for the mec2-1 strain (AID 157); conditions: S. cerevisiae mec2-1 strain, stronger effect = higher value
Summary of the method: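 Yeast mec2-1 mutant treated with compound. Readout: growth inhibition vs vehicle controls.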

[3] = NCI Yeast Anticancer Drug Screen. Data for the sgs1 mgt1 strain (AID 161);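 further: 0% = growth of cultures given vehicle only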; conditions: S. cerevisiae sgs1 mgt1 strain, stronger effect = higher value
Summary of the method: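 Read-out: growth inhibition vs vehicle controls. Cells: mutant yeast strain deficient in DNA damage repair.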

[4] = NCI Yeast Anticancer Drug Screen. Data for the cln2 rad14 strain (AID 165);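 further: 0% = growth equal to vehicle treated cultures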; conditions: S. cerevisiae cln2 rad14 strain, stronger effect = higher value
Summary of the method: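 cln2 rad14 yeast strain; compound exposure; growth inhibition read vs vehicle controls.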

[5] = NCI Yeast Anticancer Drug Screen. Data for the bub3 strain (AID 167); conditions: S. cerevisiae bub3 mutant strain, stronger effect = higher value
Summary of the method: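 Growth of a checkpoint-deficient yeast mutant is measured after compound exposure. Values represent inhibition relative to vehicle.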

[6] = NCI Yeast Anticancer Drug Screen. Data for the mlh1 rad18 strain (AID 175); conditions: S. cerevisiae mlh1 rad18 strain growth inhibition, stronger effect = higher value
Summary of the method: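 Yeast w/ defined DNA-repair lesions; compound exposure; growth vs vehicle controls → % inhibition.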

[7] = at 5.0 µM (retest, dose inferred, filed as 0.5)
[8] = at 50.0 µM (retest, dose inferred, filed as 5.0)

SMILES	growth inhibition [1, 7]	growth inhibition [1, 8]	growth inhibition ([1]; at 50.0 µM)	growth inhibition [2, 7]	growth inhibition [2, 8]	growth inhibition ([2]; at 50.0 µM)	growth inhibition [3, 7]	growth inhibition [3, 8]	growth inhibition ([3]; at 50.0 µM)	growth inhibition [4, 7]	growth inhibition [4, 8]	growth inhibition ([4]; at 50.0 µM)	growth inhibition [5, 7]	growth inhibition [5, 8]	growth inhibition ([5]; at 50.0 µM)	growth inhibition [6, 7]	growth inhibition [6, 8]	growth inhibition ([6]; at 50.0 µM)
[Cl][Hg][Cl]	99% (active)	99% (active)	91.3% (active)	100% (active)	100% (active)	93.3% (active)	100% (active)	100% (active)	94% (active)	99% (active)	99% (active)	92.3% (active)	100% (active)	92% (active)	93.1% (active)	100% (active)	99% (active)	92.4% (active)
O=[N+]([O-])c1c(Cl)sc(Cl)c1[N+](=O)[O-]	99% (active)	99% (active)	99.7% (active)	100% (active)	100% (active)	99.7% (active)	99% (active)	99% (active)	99.5% (active)	99% (active)	99% (active)	99.8% (active)	100% (active)	100% (active)	99.7% (active)	99% (active)	99% (active)	99.7% (active)
[C-]#[O+].[C-]#[O+].[C-]#[O+].[CH3][Sn]([c]1ccccc1)[c]1ccccc1.[Co].c1ccc([PH+](c2ccccc2)c2ccccc2)cc1	99% (active)	99% (active)	99.5% (active)	99% (active)	100% (active)	99.5% (active)	99% (active)	100% (active)	99.5% (active)	99% (active)	99% (active)	99% (active)	99% (active)	99% (active)	99.5% (active)	99% (active)	99% (active)	99.3% (active)
Cc1cccc(OCC(O)CN2CC2)c1 (centres undefined)	2%	64%	87.4% (active)	4%	52%	89.8% (active)	4%	78% (active)	89.4% (active)	4%	34%	87.8% (active)	-1%	34%	87.8% (active)	2%	95% (active)	88.5% (active)
CC12CCC(O)CC1CCC1C2CCC2(C)C1CC1CC(=O)OC12 (centres undefined)	82% (active)	98% (active)	98.5% (active)	58%	98% (active)	85.3% (active)	83% (active)	98% (active)	99% (active)	57%	99% (active)	98.8% (active)	72% (active)	98% (active)	98.9% (active)	85% (active)	98% (active)	97.2% (active)
O=C(CCCC(=O)NNC(=O)Nc1cccc(S(=O)(=O)F)c1)NNC(=O)Nc1cccc(S(=O)(=O)F)c1	1%	3%	73.2% (active)	11%	20%	72.3% (active)	3%	-19%	80% (active)	-8%	-8%	52.7%	-6%	-1%	84.3% (active)	9%	33%	72.8% (active)
O=C(O)C1C2c3cccc4cccc(c34)C12 (centres undefined)	-139%	88% (active)	44.8%	-50%	72% (active)	87.6% (active)	-56%	74% (active)	40.4%	-41%	78% (active)	85.3% (active)	-59%	86% (active)	93.2% (active)	-112%	81% (active)	83.8% (active)
CC(=O)C1C2c3ccccc3C(c3ccccc32)C1C (centres undefined)	3%	55%	77.6% (active)	-7%	52%	10.4%	-2%	62%	65%	-85%	63%	30.5%	-9%	71% (active)	45.1%	-1%	53%	69.5%
O=[N+]([O-])c1ccc(C=Cc2ccc(C(F)(F)F)cc2)cc1.[C-]#[O+].[C-]#[O+].[C-]#[O+].[Cr]	2%	67%	29%	0%	51%	55.8%	17%	60%	72.5% (active)	-22%	60%	26.6%	0%	75% (active)	73.2% (active)	12%	72% (active)	73.9% (active)
CN(C)c1ccc(/C=C/c2cc[n+]3ccsc3n2)cc1	-3%	69%	90.8% (active)	24%	94% (active)	88% (active)	-10%	93% (active)	92.2% (active)	-5%	63%	72% (active)	8%	90% (active)	96.2% (active)	2%	85% (active)	97.2% (active)
c1ccc(C[As+](c2ccccc2)(c2ccccc2)c2ccccc2)cc1	24%	92% (active)	97.3% (active)	4%	94% (active)	97.7% (active)	1%	89% (active)	98.8% (active)	1%	75% (active)	94.7% (active)	4%	96% (active)	93% (active)	11%	89% (active)	97.7% (active)
Cc1cccc(C)c1NC(=O)/C(CC(=O)CC(c1ccccc1)c1c(O)c2ccccc2oc1=O)=N/O (centres undefined)	26%	60%	1.1%	20%	34%	-5.8%	13%	55%	-1.5%	28%	45%	-10.4%	35%	50%	4.85%	25%	43%	2.1%
COC(=O)C(Cl)(Br)CCl (centres undefined)	13%	85% (active)	68.5%	6%	86% (active)	79.7% (active)	4%	49%	42.1%	3%	65%	12.3%	9%	95% (active)	43%	8%	81% (active)	38.7%
c1ccc(NC2=NCCN2)nc1	-4%	82% (active)	14.4%	-26%	99% (active)	34.2%	11%	70% (active)	62.3%	24%	49%	0.35%	-8%	84% (active)	25.4%	-13%	98% (active)	15.2%
C[CH2][Sn]([CH2]C)([S]CCS(=O)(=O)O)[S]CCS(=O)(=O)O (tested in a mixture with another compound)	18%	26%	53.9%	17%	46%	45.8%	-22%	54%	27.3%	-10%	67%	19%	-1%	66%	17.6%	16%	32%	-25.9%
Cc1cc(C)c(O)c(C)c1.[Hg]	99% (active)	98% (active)	99.5% (active)	99% (active)	99% (active)	99.5% (active)	99% (active)	99% (active)	99.5% (active)	99% (active)	99% (active)	99.4% (active)	98% (active)	99% (active)	99.3% (active)	98% (active)	98% (active)	99.5% (active)
CN(C)C(=S)[S][Sb]([c]1ccccc1)[c]1ccccc1	97% (active)	99% (active)	70.6% (active)	99% (active)	99% (active)	83.5% (active)	93% (active)	99% (active)	90.3% (active)	89% (active)	97% (active)	57.1%	98% (active)	75% (active)	98.3% (active)	99% (active)	99% (active)	90.5% (active)
CC(C)[O-].CC(C)[O-].[O-]c1cccc2cccnc12.[O-]c1cccc2cccnc12.[Ti+4]	6%	6%	55.5%	11%	11%	70.8% (active)	4%	4%	37.6%	6%	6%	51.8%	-3%	-3%	64.8%	-24%	-24%	58.9%
